Data reported in paper PMC12136788.
The full ranking holds about 24,000 sequences; the median of “enrichment r” is about 0.99, and the highest 2% start at about 3.7. For the sample, the highest values were picked, then their nearest neighbours and some sequences at random.

T1: UNK ZnF1-3 (human, UniProt Q9C0B0 31-174)
T1 sequence: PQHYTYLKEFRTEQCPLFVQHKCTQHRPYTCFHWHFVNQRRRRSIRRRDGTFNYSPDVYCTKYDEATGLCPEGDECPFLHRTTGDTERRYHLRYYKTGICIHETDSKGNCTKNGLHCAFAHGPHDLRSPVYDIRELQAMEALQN

B1: chr12:56499883:56499884:+_ENSMUSG00000021024_ENSMUST00000021412|mus_mus|FALSE|FALSE (ssRNA)
RNA: GGGAGUUCUACAGUCCGACGAUCGAUAGUAAUGUGACGGUCAAAACCGGCGCUGGAACCCCGGGACAUGGCGUUCCUGCUAUUUUAAACACAGUCUGCACCCCGUAGCACACACACCAGGGACCCAAGCCCCCUCCCGGAAGUCAACAGAGGAUUGAGCAUCA
B2: chr8:110352747:110352748:+_ENSG00000120533_ENST00000521662|hu_mus|FALSE|FALSE (ssRNA)
RNA: GGGAGUUCUACAGUCCGACGAUCCAGGGCUCUGCCUUUUGGAGUGAUUUCAGCCACCAAGUCAUCAACAGUAACGUGUUCUAGUCCUUUUUCUUUAAUUACCUCUUUACAGUGUGCCUUUAGCUGAUCCUUCCAGCCGCACUCCAACAGAGGAUUGAGCAUCA
B3: chr6:31457689:31457690:+_ENSMUSG00000025609_ENSMUST00000142469|perfect_dup|motif|central (ssRNA)
RNA: GGGAGUUCUACAGUCCGACGAUCUGAUCAGGUCUACCAGGUUGCCUUUAGGAGGAGUCAUGCUGUCAGGAAAGAAAUUUACGGAGGUGUCAAAGAGCUGAGUUCUUUGAGCAUAGGUAUGAUCCACAUCUGAAAAGCCAUAAUCAACAGAGGAUUGAGCAUCA
B4: chr12:25667166:25667167:+_ENSMUSG00000036333_ENSMUST00000066652|mus_mus|motif|central (ssRNA)
RNA: GGGAGUUCUACAGUCCGACGAUCUCUUCCACAUAAUUUAUCACACUCUGUGAUAUAAGAACCGACAUUUUCACAGAAAUCGGUAGCCGACUUUAAUUCACCGUGUCACGGCCUGGCCGAAGACGGCGCCCUCAGCUCUGCAGACAACAGAGGAUUGAGCAUCA
B5: chr19:8913615:8913616:-_ENSMUSG00000071658_ENSMUST00000096259|mus_hu|mus_mus_mus_hu_False|1_8 (ssRNA)
RNA: GGGAGUUCUACAGUCCGACGAUCAGGGUACCAAAACCUUCUGCCUGAAAUGGGUGCCCCACCCAGUAGGGAGUUGCAGCUGAAAGUAUCUGAUGCAGAAGCAGUGACUAUACGAAAGGAGGCCCCUGAUGCUCAGACGAGAUCCAACAGAGGAUUGAGCAUCA
B6: chr2:241070490:241070491:-_ENSG00000172428_ENST00000607357|hu_mus|FALSE|FALSE (ssRNA)
RNA: GGGAGUUCUACAGUCCGACGAUCUCACAGACAUGGAGCACAUAGGACCGGGCGGCCUCACUGGACAUCAUCAUCAUCAAAAAGGUCUUCAAAAUCAUUAAAAAAGUCUGCAUGAACGGCCUUCUCAUUGGCUGCCAGGUCCAUCAACAGAGGAUUGAGCAUCA

molecular target: T1, UNK ZnF1-3; test: nsRBNS (natural sequence RNA bind-n-seq); RBNS binding buffer (assumed for nsRBNS): 25 mM Tris pH 7.5, 150 mM KCl, 3 mM MgCl2, 0.01% Triton X-100, 500 ug/ml BSA, 20 U/ml SUPERase-In, 4 C; UNK is unkempt and MSI1 is Musashi-1; names of the RNAs are library labels; protein concentration not given here; high values mean tight binding

| Binder | binding signal |
| --- | --- |
| B1 | 0.679 enrichment R |
| B2 | 0.801 enrichment R |
| B3 | 1.63 enrichment R |
| B4 | 0.699 enrichment R |
| B5 | 1.25 enrichment R |
| B6 | 0.924 enrichment R |
